Results filed as inconclusive are left out. The source made the active and inactive calls. Calls follow the shape of the dose curve; as a rule, active = well fitted curve in the direction sought with a large enough effect; inconclusive = small, poorly fitted or top-dose-only effect, or another doubt; inactive = no such curve, though single readings can be large; an effect the other way counts as inactive or inconclusive.
% is scaled to controls: 0 for no effect and ±100 for the full control effect.
Also: nearly all actives have a fitted effect of over 70% in size.

A short description of one test: Primary qHTS for inhibitors of nuclear receptor binding SET domain protein 2 (NSD2) in an isogenic RCH-ACV NSD2 p.E1099K mutant (9B) (AID 1645876). Also: potency is read from the fitted curve at half-maximal effect. The settings on record: RCH-ACV NSD2 E1099K (9B) viability, CellTiter-Glo, 72 h; series mostly up to 44.9 µM; activity change, negative = viability loss: at the top concentration. On the technique in general: Quantitative high-throughput screening tests each substance at several concentrations.
`C=CCN1CCc2nc(N)sc2CC1`: the outcome was inactive. With `CN1CCC(OC(c2ccccc2)c2ccccc2)CC1`, the “activity change, negative = viability loss” value is -2.61% (inactive). On to `Nc1nc(-c2ccccc2)c(Br)c(=O)[nH]1`, for which the “activity change, negative = viability loss” value is -19.4% (inactive). Turning to `CC(C)(C)NCC(O)COc1cccc2c1C[C@H](O)[C@H](O)C2` (stereo partly specified), the result was inactive. `CCOC(=O)c1c(N)sc2c1CCN(Cc1ccccc1)C2`: the Potency was 16.8 µM (active). With `CCCCOC(=O)CC(CC(=O)OCCCC)(OC(C)=O)C(=O)OCCCC`, the “activity change, negative = viability loss” value is -21.1% (inactive). On to `CC(C)Cn1cnc2c1c(=O)n(C)c(=O)n2C`, for which the “activity change, negative = viability loss” value was -14.2% (inactive).

In the case of `CCOc1cc(OCC)c(C(=O)CCC(=O)O)cc1OCC`, the “activity change, negative = viability loss” value is -2.68% (inactive). `O=C1C(=O)c2ccccc2C(O)=C1C1CCC(c2ccc(Cl)cc2)CC1` (stereo unspecified): the “activity change, negative = viability loss” value was -1.04% (inactive). Same read-out and setting: under `NC(=O)C1(N2CCCCC2)CCN(CCCC(=O)c2ccc(F)cc2)CC1` stands 3.38% (inactive).

A further test can be described thus: Primary qHTS for inhibitors of nuclear receptor binding SET domain protein 2 (NSD2) in an RCH-ACV wild type WT cells (2C) (AID 1645877). Conditions: RCH-ACV (leukaemia line) NSD2 WT (2C) viability, CellTiter-Glo, 72 h; series mostly up to 44.9 µM; activity change, negative = cell killing: at the top concentration.
With `C=CCN1CCc2nc(N)sc2CC1`, the molecule was classed as inactive. As for `Nc1nc(-c2ccccc2)c(Br)c(=O)[nH]1`, the “activity change, negative = cell killing” value was -10.9% (inactive). Same read-out and setting: to `CC(C)(C)NCC(O)COc1cccc2c1C[C@H](O)[C@H](O)C2` (stereo partly specified) belongs 0.298% (inactive). Take `O=C1C(=O)c2ccccc2C(O)=C1C1CCC(c2ccc(Cl)cc2)CC1` (stereo unspecified): the result was inactive.

`NS(=O)(=O)Cc1noc2ccccc12`: the “activity change, negative = cell killing” value was -22.7% (inactive).

Turning to `NC(=O)C1(N2CCCCC2)CCN(CCCC(=O)c2ccc(F)cc2)CC1`, the “activity change, negative = cell killing” value is 6.56% (inactive).

These data come from PubChem BioAssay (NCATS).
